One may read the % Inhibition as the change of the read-out against control, counted positive when it falls.

Among all 13,000 compounds or so, about 3,200 (25%) showed an effect of 50% or more. This is one part of the list.

For the test, the system named is P. falciparum stage V gametocytes. On the set-up: BacTiter-Glo ATP luminescence viability of purified stage V gametocytes in 384-well plates, per cent inhibition versus DMSO. As to conditions: 48 h, 5 µM; inhibitor.
`COc1cccc(Nc2nccc(NCC(O)c3cccc(C(F)(F)F)c3)n2)c1` (stereo not shown) [TCMDC-136584]: the “% Inhibition” value was 27.05%.

With `Oc1ccccc1CNCc1ccc(-c2cnc(N3CCCC(c4ccccc4)C3)nc2)cc1` (stereo not shown) [TCMDC-133768], the “% Inhibition” value turned out to be -9.076%.

For `O=C(Nc1ccc(Cl)cc1F)NC1CCN(CCCCCNC(=O)C2CC2c2ccc(Cl)c(Cl)c2)CC1` (stereo not drawn) [TCMDC-136258], the “% Inhibition” value turned out to be 66.19%.

As for `O=S(=O)(c1ccc(Cl)cc1Cl)N1CCCCC(c2ccc(C(F)(F)F)cc2)=N1` [TCMDC-134536], the “% Inhibition” value was determined as 0.9055%.

For the compound `Nc1ncc(Cc2ccc3c(ccc4ccccc43)c2)c(N)n1` [TCMDC-137874], the “% Inhibition” value is reported as 19.52%.

As for `COc1ccc(Cn2c(Nc3cccc(C(F)(F)F)c3)nc3cc(C(=O)NCCN4CCCC4)cnc32)cc1Cl` [TCMDC-138555], the “% Inhibition” value was 60.89%.

In the case of `COc1ccccc1C1CC(c2ccccc2)=NN1C(=O)c1ccco1` (stereo not drawn) [TCMDC-124921], the “% Inhibition” value was 5.682%.

Regarding `CCOc1cc(C(=O)NC2CCN(Cc3ccccc3)CC2)ccc1-c1nc2ccc(Cl)cc2[nH]1` [TCMDC-140912], the “% Inhibition” value is -17.04%.

Regarding `CCC1(CC)N=C(N)N=C(N)N1OCc1ccc(Cl)c(Cl)c1` [TCMDC-131656], the “% Inhibition” value was 33.88%.

`CC(C)(C)CN1C(=O)C(c2ccccc2)(c2ccccc2)N=C1N` [TCMDC-136760]: the “% Inhibition” value was 24.92%.

Regarding `COc1cc2c(cc1S(=O)(=O)c1ccc(NC(=O)c3cc4ccccc4s3)cc1)CCN(C)CC2` [TCMDC-133789], the “% Inhibition” value was 17.23%.

For `Cc1cc(C2CCN(CCCCNC(=O)c3ccc(NC(=O)c4ccc(Cl)cc4)cc3)CC2)c(C)cc1OC(C)C` [TCMDC-138309], the “% Inhibition” value was determined as 96.15%.

As to `CCc1cc(Br)c(CNCCCNc2cc(=O)c3ccccc3[nH]2)s1` [TCMDC-140745], the “% Inhibition” value is listed as -24.29%.

Take `CCC(CC)CN1C(=O)C(c2ccccc2)(c2ccccc2)N=C1N` [TCMDC-136491]: the “% Inhibition” value turned out to be 13.18%.

For the compound `O=C(NCC1CC1)C1CCN(C(c2ccc(Cl)cc2)c2ccc(Cl)cc2)CC1` [TCMDC-135522], the “% Inhibition” value was -2.377%.

On to `Cc1noc(-c2ccc(N3CCC(C(=O)N4CCN(C(C)C)CC4)CC3)cc2)n1` [TCMDC-136012], for which the “% Inhibition” value is listed as 8.914%.

For the compound `CC(Cc1ccc(OCc2ccccc2)cc1)NCC(O)c1cccc(Cl)c1` (stereo not shown) [TCMDC-131473], the “% Inhibition” value is listed as 11.58%.

For `O=C(CC1SC(N2N=C(c3cccs3)CC2c2ccccc2)=NC1=O)Nc1ccc(Cl)cc1` (stereo not drawn) [TCMDC-124762], the “% Inhibition” value is 14.18%.

With `O=C(O)C(F)(F)F.O=C1CCCN1CCCNCc1ccc(-c2ccc(-c3nc4cc(C(F)(F)F)ccc4[nH]3)cc2)cc1` [TCMDC-132760], the “% Inhibition” value turned out to be 37.39%.

In the case of `Cl.Nc1nc(Nc2ccc(Cl)cc2)nc2ccccc12` [TCMDC-124354], the “% Inhibition” value is reported as 6.388%.

In the case of `Fc1ccc(-c2cc3ncnc(N4CCN(CCN5CCCC5)CC4)c3s2)cc1` [TCMDC-125053], the “% Inhibition” value was found to be 6.032%.

In the case of `Cc1c(Oc2ccc(-n3ccnc3)cc2)ncnc1N1CCC2(CC1)CNCc1ccccc12` [TCMDC-137157], the “% Inhibition” value turned out to be 6.86%.

Turning to `COc1ccccc1N1CCN(C(C(=O)NCc2ccc3c(c2)OCO3)c2ccc3c(c2)OCCCO3)CC1` (stereo not shown) [TCMDC-135675], the “% Inhibition” value was determined as -10.78%.

As to `CCNc1cc(C(=O)N[C@@H](Cc2ccc(F)c(F)c2)[C@H](O)CNC2CCCCC2)cc(N2CCCCS2(=O)=O)c1` [TCMDC-135060], the “% Inhibition” value was 26.39%.

Regarding `COc1ccc(Cn2c(Nc3cccc(C(F)(F)F)c3)nc3cc(C(=O)NC4CC4)cnc32)cc1Cl` [TCMDC-138554], the “% Inhibition” value is reported as -4.933%.

Turning to `CC(C)Cn1c(Sc2ccc(C#N)c([N+](=O)[O-])c2)nnc1-c1ccc(N(C)C)cc1` [TCMDC-135612], the “% Inhibition” value amounted to 35.05%.

As for `COc1ccc(N2CCN(CCCN3CCN(C(=O)c4ccc(/C=C/c5ccc(Cl)c(Cl)c5)cc4)CC3)CC2)c(OC)c1` [TCMDC-138215], the “% Inhibition” value is -35.25%.

Regarding `Clc1ccc(-c2nc3ccc(-c4ccc5nc(-c6ccc(Cl)cc6)[nH]c5c4)cc3[nH]2)cc1` [TCMDC-123460], the “% Inhibition” value was 1.652%.

As to `COc1cccc(N(CCCN2C(=O)c3cccc4cccc(c34)C2=O)C(=O)c2ccccc2C)c1` [TCMDC-124157], the “% Inhibition” value is listed as 34.34%.

Take `O=C(NCc1cccc(F)c1)Nc1cccc(-c2ccc(-c3nc4ccc(C(F)(F)F)cc4[nH]3)cc2)c1` [TCMDC-133288]: the “% Inhibition” value worked out at -40.45%.

On to `Cc1cccc2[nH]c(-c3ccc(-c4cccc(NC(=O)Nc5cccc(C#N)c5)c4)cc3)nc12` [TCMDC-133198], for which the “% Inhibition” value was found to be 83.69%.

Consider `Cc1cc(N[C@@H](Cc2ccccc2)C(=O)NCc2cccs2)nc(NCCc2ccccc2)n1` [TCMDC-134775], for which the “% Inhibition” value is given as 70.11%.

Regarding `O=C(NC1CCCCN(Cc2ccccc2O)C1)c1ccc(-c2ccccc2)cc1` (stereo not shown) [TCMDC-141746], the “% Inhibition” value is reported as 61.29%.

`COc1cc2nc(NC3CCN(Cc4ccccc4)CC3)nc(N)c2cc1OC` [TCMDC-131886]: the “% Inhibition” value turned out to be 84.09%.

In the case of `Nc1ccc2[nH]cc(C3CCN(CCC4CCN(C(=O)/C=C/c5ccc(Cl)c(Cl)c5)CC4)CC3)c2n1` [TCMDC-140062], the “% Inhibition” value turned out to be 107.7%.

`Oc1ccc(CCNc2nc(NCCCOc3ccccc3-c3ccc(C(F)(F)F)cc3)nc(N3CCNCC3)n2)cc1` [TCMDC-134139]: the “% Inhibition” value is 56.06%.

`O=C(/C=C/c1ccc(Cl)c(Cl)c1)NCCCCCN1CCC(C(=O)Nc2cccc(Cl)c2)CC1` [TCMDC-136120]: the “% Inhibition” value was -13.38%.

Regarding `CCN(CCCN1CCCCC1)c1cc(C)nc(Nc2ccc(OC)cc2)n1` [TCMDC-132430], the “% Inhibition” value stood at -5.018%.

On to `O=C(Nc1ccccc1F)N(CCCn1ccnc1)Cc1csc(-c2ccc(CNCc3ccccc3)cc2)n1` [TCMDC-141643], for which the “% Inhibition” value amounted to 22.98%.

Turning to `CCNc1cc(C(=O)N[C@@H](Cc2ccccc2)[C@H](O)CNC(C)(C)Cc2cccc(OC)c2)cc(N2CCCC2=O)c1` [TCMDC-134574], the “% Inhibition” value was 1.402%.

With `COCCNCc1ccc(-c2cccc(CNC3CCN(Cc4ccccc4)CC3)c2)cc1` [TCMDC-140482], the “% Inhibition” value is given as 107.8%.

With `CC1(C)N=C(N)N=C(N)N1c1ccc(Oc2ccc(Cl)cc2)c(Cl)c1` [TCMDC-123522], the “% Inhibition” value is given as 76.9%.

Consider `O=C(/C=C/c1ccc(C(F)(F)F)cc1)N1CCc2cc3nccc(N4CCN5CCC[C@H]5C4)c3cc21` [TCMDC-140045], for which the “% Inhibition” value is listed as 20.84%.

For the compound `COc1ccc(-c2cc(C(=O)N[C@@H](Cc3ccccc3)C(=O)NCCN3CCCCC3)ccc2O)cc1` [TCMDC-140804], the “% Inhibition” value was 32.57%.

For `O=C(c1cc(C(=O)NCc2ccc(Cl)cc2)c(=O)n(Cc2ccc(Cl)cc2)c1)c1cc(F)ccc1O` [TCMDC-125145], the “% Inhibition” value is given as -12.34%.

For `CC(Cc1ccc(C(=O)N2CCN(C(=O)c3ccc(CC(C)NCCc4cccc(Cl)c4)cc3)CC2)cc1)NCCc1cccc(Cl)c1` (stereo not shown) [TCMDC-139613], the “% Inhibition” value is 105.5%.

As for `CN(C)c1ccc2c(c1)Sc1cc(N(C)C)ccc1N2C(=O)CCCC(=O)O` [TCMDC-125778], the “% Inhibition” value was determined as 104%.

Take `CC1CCN(Cc2c(O)ccc3c(CN4CCC(C)CC4)c(O)ccc23)CC1` [TCMDC-137584]: the “% Inhibition” value worked out at -14.01%.

Consider `NC1CCCN(Cc2cccc(-c3cccc(-c4nc5ccccc5[nH]4)c3)c2)C1` (stereo not shown) [TCMDC-133877], for which the “% Inhibition” value is 56.31%.

On to `COc1ccc(NC(=O)c2ccc(-c3nc(-c4ccc(Cl)cc4)cs3)cc2)cc1N1CCN(C)CC1` [TCMDC-138685], for which the “% Inhibition” value stood at 18.54%.

For `Cl.OCCNc1nc(Nc2ccc(F)cc2)nc2ccccc12` [TCMDC-123640], the “% Inhibition” value came out at -1.104%.

In the case of `Cc1cc2c3c(N)nc(N)nc3ccc2n1C(C)C` [TCMDC-137864], the “% Inhibition” value is given as -11.65%.

Regarding `COc1ccc2nccc([C@@H](O)CN3CCC(NC(=O)C(c4ccsc4)N4CCN(c5ccccc5OC)CC4)CC3)c2c1` (stereo partly shown) [TCMDC-140994], the “% Inhibition” value is -19.96%.

As for `Oc1ccc(CCNc2nc(NCCOc3ccccc3-c3ccccc3)nc(N3CCNCC3)n2)cc1` [TCMDC-134131], the “% Inhibition” value is listed as -22.6%.

For the compound `Oc1cc(-c2nc(C3(CNCc4ccc(Cl)cc4)CCCCC3)[nH]c2-c2ccncc2)ccc1Cl` [TCMDC-141155], the “% Inhibition” value is -6.27%.

As for `Nc1nc(N)c2c(Oc3cccc(Cl)c3)cccc2n1` [TCMDC-137741], the “% Inhibition” value is listed as -2.704%.

Consider `CC1CCCN1Cc1ccc(-c2ccc3c(=O)cc(CCc4cccc(F)c4F)n(CC(=O)N(C)Cc4ccc(-c5ccc(C(F)(F)F)cc5)cc4)c3n2)cc1` (stereo not drawn) [TCMDC-136564], for which the “% Inhibition” value is listed as 30.5%.

With `Fc1ccc2nc(-c3ccc(-c4ccc(CN5CCN(CCN6CCOCC6)CC5)cc4)cc3)[nH]c2c1` [TCMDC-133926], the “% Inhibition” value was -0.4105%.

As to `CCN(CC)CCN(Cc1ccc(-c2ccc(C(F)(F)F)cc2)cc1)C(=O)Cn1c(CCc2cccc(C#N)c2)nc(=O)c2ccccc21` [TCMDC-140980], the “% Inhibition” value is reported as 54.63%.

As to `CCCCCCNCCOc1ccc(-c2nc(-c3ccccc3)c(-c3ccccc3)[nH]2)cc1` [TCMDC-137684], the “% Inhibition” value is listed as 76.06%.

`N=c1c2c(n(Cc3cccc(Cl)c3)c3c1CCC3)CCCC2` [TCMDC-125614]: the “% Inhibition” value is 24.77%.

As for `C=CCC(CC=C)N1C(=O)C(c2ccccc2)(c2ccccc2)N=C1N` [TCMDC-136807], the “% Inhibition” value is listed as 5.028%.

Take `COc1cccc(Nc2nc(NCCO)c3ccccc3n2)c1.Cl` [TCMDC-124573]: the “% Inhibition” value was 23.38%.

As to `Cc1cc2cc(NC(=O)Nc3ccnc4ccccc34)ccc2n1C` [TCMDC-139291], the “% Inhibition” value was found to be -17.26%.

(Values after publication PMC4552634, “A New Set of Chemical Starting Points with Plasmodium falciparum Transmission-Blocking Potential for Antimalarial Drug Discovery” (PLoS ONE, 2015).)
